In PubChem BioAssay AID2227 (Johns Hopkins Ion Channel Center, 2009):
Screen size: about 310,000 compounds; about 1,300 (0.42%) were called active.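 How the source made its calls: active means B-score of calcium response area above 5 SD of library B-scores, with initial fluorescence ratio within 5 SD of library; inactive means the rest.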 The list comes from a sample in which actives are over-represented; it also holds similar structures and randomly drawn compounds.

What follows are compounds tested against Short transient receptor potential channel 4 (Mus musculus) (UniProt Q9QUQ5) (assay: positive allosteric modulators of TRPC4, primary screen, cell-based, mouse TRPC4beta, HEK293 mu-opioid, Fluo-4 calcium (AID 2227;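 on B-score: B-score of integrated fluorescence ratio over time as area under calcium response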)). Conditions: DAMGO EC20, Fluo-4 Ca2+ flux, at 10 µM; hits give high values.
Chain of Short transient receptor potential channel 4 (Mus musculus) (Q9QUQ5 whole entry, looked up): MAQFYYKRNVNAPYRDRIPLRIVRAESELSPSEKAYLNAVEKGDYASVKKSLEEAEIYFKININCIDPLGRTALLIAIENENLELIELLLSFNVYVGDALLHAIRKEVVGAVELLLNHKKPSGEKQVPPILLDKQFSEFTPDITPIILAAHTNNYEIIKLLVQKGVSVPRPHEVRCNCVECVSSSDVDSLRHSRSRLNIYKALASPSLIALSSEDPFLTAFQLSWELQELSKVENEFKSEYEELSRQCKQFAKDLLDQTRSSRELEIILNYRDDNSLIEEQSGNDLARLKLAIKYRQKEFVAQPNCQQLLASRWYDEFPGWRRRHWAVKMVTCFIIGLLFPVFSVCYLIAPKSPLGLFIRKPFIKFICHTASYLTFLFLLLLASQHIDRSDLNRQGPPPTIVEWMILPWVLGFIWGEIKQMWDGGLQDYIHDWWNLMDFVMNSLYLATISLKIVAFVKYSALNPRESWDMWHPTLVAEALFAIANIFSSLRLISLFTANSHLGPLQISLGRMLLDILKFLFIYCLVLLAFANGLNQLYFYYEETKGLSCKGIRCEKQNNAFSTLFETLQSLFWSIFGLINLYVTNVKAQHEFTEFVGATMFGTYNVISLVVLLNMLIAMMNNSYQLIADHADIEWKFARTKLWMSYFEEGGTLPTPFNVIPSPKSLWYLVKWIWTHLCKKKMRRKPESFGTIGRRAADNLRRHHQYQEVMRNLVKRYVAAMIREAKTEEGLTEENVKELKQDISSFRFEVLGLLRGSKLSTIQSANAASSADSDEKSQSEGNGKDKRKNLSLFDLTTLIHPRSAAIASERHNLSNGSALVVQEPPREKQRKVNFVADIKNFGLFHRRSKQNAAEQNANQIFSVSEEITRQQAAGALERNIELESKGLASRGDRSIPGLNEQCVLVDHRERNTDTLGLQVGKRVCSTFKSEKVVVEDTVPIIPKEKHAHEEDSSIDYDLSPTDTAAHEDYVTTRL

Row | Compound | B-score
1 | O=C(Nc1nnc(SCc2ccccc2Cl)s1)c1cccc([N+](=O)[O-])c1 | 12 (active)
2 | C=CCN(Cc1nc(-c2cc(OC)c3c(c2)OCO3)oc1C)C1CCS(=O)(=O)C1 (configuration not stated) | inactive
3 | Cc1ccc(C(=O)NCCc2nnc(SCC(=O)Nc3cccc(C(=O)O)c3)n2C)cc1 | inactive
4 | COc1ccc(N2CCN(S(=O)(=O)CCNC(=O)C34CC5CC(CC(C5)C3)C4)CC2)cc1 | inactive
5 | C/C(=N\N1CCN(Cc2ccc(C)cc2)CC1)c1ccco1 | inactive
6 | C=CCn1c(SCC(=O)/C(C#N)=C(\C)N)nc2sc(C)c(C)c2c1=O | inactive
7 | CCOC(=O)C1=C(c2ccc(OC)cc2)C(=O)c2ccccc2C1=O | inactive
8 | CCOC(=O)N1CCN(CCC(=O)Nc2ccccc2)CC1 | inactive
9 | Cc1c(C(=O)NCCN2C(=O)S/C(=C\c3cccs3)C2=O)cccc1[N+](=O)[O-] | inactive
10 | CCOc1ccc(Br)cc1S(=O)(=O)Nc1ccc(C(=O)OC(C)C(=O)N(C)c2ccccc2)cc1 (configuration not stated) | inactive
11 | CCCCCCn1cc(C(=O)O)c(=O)c2cc(F)c(N3CCCCC3)cc21 | 12 (active)
12 | CCN(CC)CCNc1ccc(Cl)cc1[N+](=O)[O-] | 20 (active)
13 | Cc1cc(C(=O)Nc2ccccc2N2CCOCC2)c2ccccc2n1 | inactive
14 | O=C(/C=C/c1ccc(OCc2c(F)cccc2Cl)cc1)N1CCOCC1 | inactive
15 | O=C(CN1CCN(Cc2ccccc2)CC1)Nc1ccc(F)c(F)c1 | inactive
16 | C/C(=N/NC(=O)CCc1ccccc1)c1ccco1 | inactive
17 | Cc1cccn2c(=O)c(/C=C(\C#N)S(=O)(=O)c3ccc(Cl)cc3)c(N3CCC(C(N)=O)CC3)nc12 | inactive
18 | C=C(C)COc1ccc(-c2nc(N)ncc2-c2ccccc2OC)c(O)c1 | 22 (active)
19 | CCn1cc(C(=O)N2CCN(Cc3ccc4c(c3)OCO4)CC2)c2cc(OC)c(OC)cc2c1=O | inactive
20 | O=C1c2cccc3cccc(c23)N1CN1CCN(c2ccccn2)CC1 | 10 (active)
21 | CN1CCN(CCCCOc2cccc3ccccc23)CC1 | inactive
22 | CCOc1ccc(NS(=O)(=O)c2ccc(C)c(C(N)=O)c2)cc1 | inactive
23 | Cc1ccccc1C(CC(=O)c1cccs1)C(C#N)C#N (configuration not stated) | inactive
24 | Cc1cc(-n2nc(C)cc2C)n2nc(C)c(-c3ccccc3)c2n1 | inactive
25 | O=C1/C(=C\c2cccnc2)CN(Cc2ccccc2)C/C1=C\c1cccnc1 | inactive
26 | COc1ccc(S(=O)(=O)NC(C)c2ccccc2)cc1C(=O)N1CCCCC1 (configuration not stated) | inactive

Row | Compound | B-score
27 | N#Cc1ncc(C(F)(F)F)cc1Oc1cccnc1 | inactive
28 | Cc1cccc(CCNC(=O)Cn2ncc3c([nH]c4ccc(C)cc43)c2=O)c1 | inactive
29 | O=C(N/N=C/c1ccc(OCC2COCCO2)cc1)c1ccc(Br)cc1 (configuration not stated) | inactive
30 | O=C(c1cc(Cl)cc(Cl)c1)N1CCC(=O)N(C(COCc2ccccc2)Cc2ccccc2)CC1 (configuration not stated) | 12 (active)
31 | COc1cc(Cl)c(S(=O)(=O)N2CCN(Cc3ccc4c(c3)OCO4)CC2)cc1Cl | 37 (active)
32 | CCCC(C)c1nnc(NC(=O)C2CC(=O)N(c3ccc(OCC)cc3)C2)s1 (configuration not stated) | inactive
33 | NS(=O)(=O)c1ccc(NC(=O)COC(=O)c2cc3ccccc3oc2=O)cc1 | inactive
34 | O=C(c1ccc(Cl)s1)N(Cc1nnc(-c2ccccc2Cl)o1)C1CC1 | inactive
35 | O=C(CN1CCN(S(=O)(=O)c2ccc(F)cc2)CC1)Nc1ccccc1F | inactive
36 | COc1ccccc1N(C)S(=O)(=O)c1ccc(C(=O)NC2CCCCCC2)cc1 | inactive
37 | O=C(COc1ccc(Cl)cc1)Nc1ccc2c(c1)OCO2 | inactive
38 | Cc1ccc(NC(=O)c2cnc(SCC(=O)NCC3CCCO3)n(C)c2=O)cc1 (configuration not stated) | inactive
39 | O=C1C(=O)N(CCN2CCOCC2)C(c2cccc(Cl)c2)/C1=C(/O)c1ccc2c(c1)OCO2 (configuration not stated) | inactive
40 | O=C(O)c1cc2ccccc2c(=O)s1 | inactive
41 | CC1(C)CC(=O)C(N=Nc2c(F)cccc2F)=C(O)C1 | inactive
42 | Oc1cccc(/C=N/Nc2ccc(Cl)nn2)c1O | inactive
43 | Cc1ccc(-c2nnn(CC(=O)N(Cc3ccco3)C(C(=O)NC(C)(C)C)c3ccncc3)n2)o1 (configuration not stated) | inactive
44 | CCOc1ccc(Nc2nc(Cc3nnc(SCC(=O)NC4CCCC4)n3C)cs2)cc1 | inactive
45 | CN(C)CCn1c(=S)[nH]c2ccc(Cl)cc2c1=O | 14 (active)
46 | Cc1cc(Nc2cccc(F)c2)n2ncnc2n1 | inactive
47 | OC(CNCC1CCCO1)Cn1c2ccc(Br)cc2c2cc(Br)ccc21 (configuration not stated) | 17 (active)
48 | O=C(CSc1ccc(-c2ccc(Br)cc2)nn1)NCC1CCCO1 (configuration not stated) | inactive
49 | O=S(=O)(c1ccccc1)c1nc(Cc2ccccc2)oc1N1CCOCC1 | inactive
50 | COc1cc(NC(=O)NCC2CCN(Cc3ccc(C)cc3)CC2)cc(OC)c1OC | inactive
51 | O=S(=O)(c1ccc(Br)cc1)c1nc(-c2ccccc2)oc1N1CCOCC1 | 11 (active)
52 | O=S(=O)(NCCc1ccccc1)c1ccccc1 | inactive
